These results are taken from PubChem BioAssay (NCI).

Values joined by “and” are separate entries in the source; they are usually repeats but may differ in a detail not shown here. Identical values can stand only once. This is part of a sample that, as a whole, favours compounds with a hit. Of some 83,000 tested, about 20% had one in any assay.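 Each cell line was grown in a 96-well plate and treated with one concentration of compound for 48 hours. Values below 10 were considered active.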 Active and inactive are the calls of the source.

What all share (assay): NCI-60 one-dose screen, 48 h (100 = growth as untreated, 0 = no growth, -100 = all killed)
For one assay, the system named is HCT-15 colon. Particulars: 10 µM.
The next assay deals with SNB-75 CNS. Particulars: 10 µM.
The next assay has as its system SNB-19 CNS. The note with it: 10 µM.
In another assay the test system is U251 CNS. Particulars: 10 µM.
The next assay relates to PC-3 prostate. The note with it: 10 µM.
In another assay the test system is SK-MEL-5 melanoma. Particulars: 10 µM.
A further assay concerns LOX IMVI melanoma. The note with it: 10 µM.
Another assay has as its system SK-MEL-28 melanoma. The note with it: 10 µM.
Another assay has as its system SK-MEL-2 melanoma. The note with it: 10 µM.
The next assay concerns EKVX NSCLC. Particulars: 10 µM.
The next assay deals with SN12C renal. Particulars: 10 µM.
In the next assay the test system is UO-31 renal. Particulars: 10 µM.
The subject of the next assay is TK-10 renal.
The test system of a further assay is ACHN renal. The note with it: 10 µM.
In the next assay the test system is CAKI-1 renal. Particulars: 10 µM.
Another assay deals with A498 renal. Particulars: 10 µM.
The test system of the next assay is UACC-62 melanoma.
Another assay has as its system MOLT-4 leukemia. The note with it: 10 µM unless noted.

As for `N#CC(=C1C=CC(=NO)C=C1)c1ccccc1`, the growth is 9.7% (active) in the assay with HCT-15 colon; -1.66% (active) with SNB-75 CNS; 59.6% (inactive) with SNB-19 CNS; 9.88% (active) in the assay with U251 CNS; 3.44% (active) with PC-3 prostate; 2.56% (active) with SK-MEL-5 melanoma. The growth in the assay on LOX IMVI melanoma was -6.53% (active); in the assay with SK-MEL-28 melanoma it was 76.3% (inactive); in the assay with SK-MEL-2 melanoma it was 41.1% (inactive); with EKVX NSCLC, 55.1% (inactive); in the assay on SN12C renal it was 10.3% (inactive); with UO-31 renal, 48.4% (inactive). In addition, the growth with TK-10 renal (10 µM) is 27.2% (inactive); with ACHN renal, 9.06% (active); with CAKI-1 renal, 52.3% (inactive); in the assay on A498 renal, 48% (inactive).

With `CO[C@@]12[C@H](COC(N)=O)C3=C(C(=O)C(C)=C(N)C3=O)N1C[C@@H]1N[C@@H]12`, the growth was -83.6% (active) and -100% (active) in the assay with UACC-62 melanoma (25 µM); -32.7% (active) and -74.4% (active) with TK-10 renal (25 µM).

`O=C1C(Cl)=C(Cl)C(Cl)(Cl)C(Cl)C1(Cl)Cl` (stereo not given): the growth in the assay with HCT-15 colon is 91.3% (inactive); with SNB-75 CNS it was 88.9% (inactive); with SNB-19 CNS it was 108% (inactive); in the assay with U251 CNS it was 103% (inactive); with PC-3 prostate, 101% (inactive); with SK-MEL-5 melanoma, 106% (inactive). Besides, the growth in the assay with UACC-62 melanoma (10 µM) was 98.7% (inactive); in the assay on LOX IMVI melanoma it was 96.2% (inactive); with SK-MEL-28 melanoma, 114% (inactive); in the assay with SK-MEL-2 melanoma, 100% (inactive); in the assay on EKVX NSCLC, 105% (inactive); with SN12C renal, 88.5% (inactive). The growth with UO-31 renal is 84.5% (inactive); with TK-10 renal (10 µM) it was 98.9% (inactive); in the assay with ACHN renal, 100% (inactive); with CAKI-1 renal, 99% (inactive); with A498 renal, 115% (inactive); in the assay on MOLT-4 leukemia it was 94.8% (inactive).

Consider `CC[C@@]1(OC(=O)CN(C)C)C(=O)OCc2c1cc1n(c2=O)Cc2cc3c(N)cccc3nc2-1`, for which the growth with HCT-15 colon was 6.43% (active); in the assay with SNB-75 CNS, -10.5% (active); with SNB-19 CNS, 11.2% (inactive); in the assay on U251 CNS, 3.98% (active); in the assay on PC-3 prostate, 18% (inactive); with UACC-62 melanoma (10 µM), -77.8% (active). For the same molecule, the growth in the assay with LOX IMVI melanoma is -39.3% (active); with SK-MEL-28 melanoma it was 16.5% (inactive); in the assay on SK-MEL-2 melanoma it was -17.4% (active); in the assay on EKVX NSCLC, 18.2% (inactive); with SN12C renal, 7.95% (active); with UO-31 renal, -50.8% (active). Besides, the growth is 20.1% (inactive) in the assay with TK-10 renal (10 µM), -49% (active) with ACHN renal, -20.1% (active) in the assay with CAKI-1 renal and -56.6% (active) with A498 renal.

With `COc1cccc(C(c2cc3c(cc2O)OCO3)N2CCOCC2)c1OC` (stereo not given), the growth with HCT-15 colon is 97.4% (inactive); in the assay with SNB-75 CNS, 91.2% (inactive); in the assay on SNB-19 CNS, 98.5% (inactive); in the assay on U251 CNS, 101% (inactive); in the assay on PC-3 prostate it was 95.7% (inactive); in the assay on SK-MEL-5 melanoma, 99.1% (inactive). The growth with UACC-62 melanoma (10 µM) is 95.3% (inactive); in the assay on LOX IMVI melanoma it was 97.3% (inactive); in the assay on SK-MEL-2 melanoma, 101% (inactive); in the assay with EKVX NSCLC, 97.7% (inactive); in the assay on SN12C renal, 97.8% (inactive); in the assay on UO-31 renal, 88.7% (inactive). Further, the growth in the assay with TK-10 renal (10 µM) is 101% (inactive); in the assay with ACHN renal, 103% (inactive); in the assay with CAKI-1 renal it was 94.7% (inactive); in the assay with A498 renal, 75.3% (inactive).

`Cc1c(-c2ccccc2)[nH]c2ccccc12`: the growth in the assay with HCT-15 colon was 106% (inactive); in the assay on SNB-75 CNS, 89.9% (inactive); in the assay on SNB-19 CNS it was 110% (inactive); with U251 CNS it was 106% (inactive); with PC-3 prostate, 87.8% (inactive); in the assay with UACC-62 melanoma (10 µM), 96.3% (inactive). The growth in the assay on LOX IMVI melanoma was 81.5% (inactive); in the assay on SK-MEL-28 melanoma it was 121% (inactive); with SK-MEL-2 melanoma it was 115% (inactive); in the assay with EKVX NSCLC it was 104% (inactive); in the assay on SN12C renal, 114% (inactive); in the assay on UO-31 renal it was 90.4% (inactive). Besides, the growth was 119% (inactive) in the assay with TK-10 renal (10 µM), 100% (inactive) in the assay with ACHN renal, 91.5% (inactive) with CAKI-1 renal and 91.3% (inactive) in the assay with A498 renal.

As for `Cc1cc(C)c(N2C(=O)CC(Sc3ccccc3N)C2=O)c(C)c1` (stereo not given), the growth is 58% (inactive) in the assay on HCT-15 colon; 55.7% (inactive) with SNB-75 CNS; 83.1% (inactive) with SNB-19 CNS; 81.3% (inactive) in the assay with U251 CNS; 68.4% (inactive) in the assay with PC-3 prostate; 60.8% (inactive) with UACC-62 melanoma (10 µM). Also, the growth is 69.9% (inactive) in the assay with LOX IMVI melanoma; 60.7% (inactive) in the assay with SK-MEL-28 melanoma; 88.5% (inactive) with SK-MEL-2 melanoma; 87.1% (inactive) in the assay on EKVX NSCLC; 90.4% (inactive) with SN12C renal; 55.5% (inactive) in the assay with UO-31 renal. Further, the growth in the assay with TK-10 renal (10 µM) is 123% (inactive); with ACHN renal, 87.7% (inactive); with CAKI-1 renal, 47.7% (inactive); in the assay on A498 renal, 54.2% (inactive).
